Bioassay records as filed in PubChem.
Shown is part of a subset that was picked to be rich in hits.
Tgondii IFNg – inhibitors of Toxoplasma gondii growth with IFN-gamma. Toxoplasma gondii growth in IFN-gamma-treated host cells; active compounds read low. activity change, negative = inhibition, % (test concentration not listed). actives 3.8% (n = 69,000); in the data active means activity change below about -70%, passing the limit was not always enough;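 further: host cells are HeLa cells infected with Toxoplasma gondii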
* hit, by the source's call.

SMILES	Tgondii IFNg
O=C(N(c1ccccc1)c1ccc(F)cc1)C12CC3CC(CC(C3)C1)C2	-83*
CN1CCC2(CCCN(C3CCC4(CCNCC4)CC3)C2)C1 (stereo not drawn)	-3
COc1ccc2c(c1)NC1(CCN(S(=O)(=O)c3ccc(C(C)C)cc3)CC1)c1cccn1-2	-5
COc1ccc(-n2c(=O)c(C(=O)NC3CCCC3)c(O)c3cccnc32)cc1	29
CCN1C(=O)CC2(CCN(C(=O)c3cc(C)[nH]n3)CC2)c2ccccc21	4
O=C1c2cccc3cccc(c23)C(=O)N1CCO	-27
COC(=O)c1cncc(N2C[C@@H]3C4CCC(CC4)[C@@H]3C2)n1	6
CC(=O)Nc1nc(C)c(-c2ccc(Cl)c(S(=O)(=O)NCCO)c2)s1	-81*
NC1=Nc2ccc(Cl)cc2C1(O)c1ccccc1 (stereo not drawn)	-97*
Brc1ccc(Nc2c3ccccc3nc3ccccc23)cc1	-92*
COc1cccc(-c2ccc3cc(C(=O)Cc4cccnc4)c(-c4cocn4)n3c2)c1	40
Clc1ccc(Nc2nc3nonc3nc2Nc2ccc(Cl)cc2)cc1	-103*
CCN1CCC2(CN(c3ncccn3)CC23CCN(Cc2cccnc2)CC3)C1=O (stereo not drawn)	10
CCCN1C(=O)CCc2cc(NC(=O)c3ccc(C(C)C)cc3)ccc21	-106*
CSc1nccc(-c2ccc(O)cc2)n1	-78*
O=C1Cc2c([nH]c3ccc(Br)cc23)-c2ncccc2N1	-7
Cc1sc(NC(=O)CSc2nc3cc4c(cc3cc2C#N)OCCO4)c(C#N)c1C	198
CN(C)C(=O)[C@H]1C[C@@H]2CCN(S(C)(=O)=O)C[C@H]2O1	-2
COCCNC(=O)c1nn(CCC(C)C)c2c1CN(C(=O)c1[nH]c3c(C)cc(C)cc3c1C)CC2	-34
CC(=O)Nc1ccc(C)cc1-c1nc2ccccc2[nH]c1=O	13
Cc1ccccc1-c1nc(CN(C)S(=O)(=O)c2ccccc2)c(C)o1	-1
Cc1ccc(CNC(=O)c2ccc(-c3nc(CN4CCc5ccccc54)c(C)o3)cc2)o1	143
CN(C)Cc1ccc(-c2cc(N)ccn2)cc1	-5
CCN1CCO[C@H]2CN(S(=O)(=O)c3cn(C)cn3)CC[C@@H]2C1	-1
Cc1nc(-c2cccc(F)c2)sc1CCNC(=O)c1ccc(C(F)(F)F)cc1	-90*
SMILES	Tgondii IFNg
CCOc1ccccc1C(=O)N1CCN(S(=O)(=O)c2cc3c4c(c2)CCC(=O)N4CCC3)CC1	15
COc1ccc(OC)c2c(C)cc(N3CCN(C)C(C(=O)O)C3)nc12 (stereo not drawn)	-8
CN(CCCc1cnn(C)c1)C(=O)C1(C)CCCCO1 (stereo not drawn)	-10
CN(CCCc1cnn(C)c1)c1nc(-c2cccnc2)nc2c1cnn2C	-16
Cc1oc(C2CCN(S(=O)(=O)c3cccc(F)c3)CC2)nc1C(=O)N1CCCC1	13
Cc1nc2ncnn2c(NCc2ccc3c(c2)OCO3)c1Cc1ccccc1	-95*
CN(C)c1ccc(CN2CCCC(OCc3cccnc3)C2)cn1 (stereo not drawn)	-2
Cc1nc(-c2ccccc2F)sc1C(=O)NCc1nc(Cc2ccccc2)no1	-6
CCCC(=O)N1CCc2c([nH]c3ccccc23)C1c1ccccc1 (stereo not drawn)	259
COC(=O)c1cc(C)nc2c1c(=O)n(Cc1nc(-c3ccc(OC(C)C)cc3)oc1C)c(=O)n2C	13
Cn1cc(C2CCCCCN2C(=O)c2ccc(F)cc2)cn1 (stereo not drawn)	1
COc1cc2c(cc1C1CC(=O)Nc3[nH]ncc31)CCC2 (stereo not drawn)	4
CCc1ccc(NC(=O)N2CCc3nc(-c4ccc(OC)c(OC)c4)sc3C2)cc1	-79*
N#Cc1ccc(-c2ccc3c(c2)[C@H]2[C@H](CCN2C(=O)C2CCCCC2)[C@H](CO)N3)cc1	-31
COCCO[C@@H]1CCN(C(=O)c2cccs2)[C@H]1Cc1ccccc1	-34
CCOC(=O)N1CCC(NC(=O)c2oc3ccc4c(c3c2C)C(O)CC2(CCCCC2)O4)CC1 (stereo not drawn)	-95*
COc1ccc(CCC(=O)N2CCC3(CC2)Nc2ccc(C)c(C)c2-n2cccc23)cc1	25
CC(C)(C)NC(=O)N1CCC(Nc2nccc(C(F)(F)F)n2)CC1	-62
CN(C)[C@@H]1CCN(C(=O)c2ccoc2)[C@H]1Cc1ccccc1	-61
Cc1ccc(NC(=O)CN2CCN(Cc3ccccc3)CC2)cc1Cl	-24
COc1ccc(C(=O)NCCc2csc(-c3cccc(F)c3)n2)c(OC)c1	-81*
O=C(c1ccc2onc(-c3coc(-c4ccccc4)n3)c2c1)N1CCCO1	183
c1ccc2ncc(-c3ccc(CN4CCCC4)cn3)cc2c1	217
O=C(Nc1ccccc1-c1ccccc1)c1csnn1	2
O=C(NC1CCCCCC1)c1nc(Nc2ccccc2)c2ccccc2n1	-85*
SMILES	Tgondii IFNg
O=C(CCSc1nc(-c2ccc3c(c2)OCO3)cc(C(F)(F)F)n1)N1CCCCC1	-76*
O=C1N(Cc2ccccc2)C(=O)C2(CCN(Cc3c[nH]c4ccccc34)CC2)N1CCc1ccccc1	-77*
Cc1cccc(-c2ncc(CN3CCCC(Cn4ccnc4C)C3)cn2)c1 (stereo not drawn)	-6
CCOC(=O)c1nc(N2CCN(c3cccc(C(F)(F)F)c3)CC2)c2ccccc2n1	2
O=C(Cn1nc(-c2ccc(F)cc2)ccc1=O)NCc1ccc2c(c1)OCO2	-5
CC1=C(C(=O)NCCCOC(C)C)C2(CCN(Cc3ccccc3)CC2)OC1=O	40
COc1cc(OC)cc(-c2noc(-c3c(O)c4cc(C)ccc4[nH]c3=O)n2)c1	100
COCCCn1c(-c2ccncc2)n[nH]c1=S	-11
CCOCC1COCCC12CCN(C(=O)CCc1ccccc1C)CC2 (stereo not drawn)	-68
CCCN1C(=O)CCc2cc(NC(=O)c3ccn(CC)n3)ccc21	96
CN(Cc1ccc2c(c1)OCO2)C(=O)c1cccc(C#CC(C)(C)O)c1	3
